# Test results taken from PMC11006913.
# Where a chain is given by its changes, count along the chain named.
# Assays:
# Assay in all cases: PBM; 200 nM protein, PBS
# Conditions in all cases: dsDNA, one strand shown
# NKX2-5 [1] = molecular target: NKX2-5 (Homo sapiens, UniProt P52952 125-210, R139K)
# VENTX [2] = molecular target: T1, VENTX (Homo sapiens, UniProt O95231 78-163, R121Q)
# T1 sequence: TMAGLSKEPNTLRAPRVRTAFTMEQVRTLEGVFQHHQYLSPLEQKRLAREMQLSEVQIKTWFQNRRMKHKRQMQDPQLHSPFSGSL
# VENTX [3] = molecular target: T2, VENTX (Homo sapiens, UniProt O95231 78-163)
# T2 sequence: T1 sequence with Q44R
# VENTX [4] = molecular target: T3, VENTX (Homo sapiens, UniProt O95231 78-163, Y115F)
# T3 sequence: T1 sequence with Y38F, Q44R
# NKX2-6 [5] = molecular target: T4, NKX2-6 (Homo sapiens, UniProt A6NCS4 118-204)
# T4 sequence: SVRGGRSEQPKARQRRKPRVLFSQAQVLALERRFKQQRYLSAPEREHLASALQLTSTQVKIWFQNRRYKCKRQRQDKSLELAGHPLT
# NKX2-6 [6] = molecular target: T5, NKX2-6 (Homo sapiens, UniProt A6NCS4 118-204, F151L)
# T5 sequence: T4 sequence with F34L
# NKX3-2 [7] = molecular target: NKX3-2 (Homo sapiens, UniProt P78367 192-278, P234S)
# Sequence of NKX3-2 (Homo sapiens, UniProt P78367 192-278, P234S) (P78367 192-278 P234S): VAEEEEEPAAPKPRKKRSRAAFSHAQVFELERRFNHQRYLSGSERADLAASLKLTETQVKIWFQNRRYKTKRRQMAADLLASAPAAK
# NKX2-5 [8] = molecular target: NKX2-5 (Homo sapiens, UniProt P52952 125-210)
# Sequence of NKX2-5 (Homo sapiens, UniProt P52952 125-210) (P52952 125-210): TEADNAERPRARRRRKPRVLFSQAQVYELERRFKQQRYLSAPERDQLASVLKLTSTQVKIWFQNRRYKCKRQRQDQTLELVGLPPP
# NKX3-2 [9] = molecular target: NKX3-2 (Homo sapiens, UniProt P78367 192-278)
# Sequence of NKX3-2 (Homo sapiens, UniProt P78367 192-278) (P78367 192-278): as the sequence (P78367 192-278 P234S) above, with S43P counted along it
# NKX2-4 [10] = molecular target: T6, NKX2-4 (Homo sapiens, UniProt Q9H2Z4 175-261, P217L)
# T6 sequence: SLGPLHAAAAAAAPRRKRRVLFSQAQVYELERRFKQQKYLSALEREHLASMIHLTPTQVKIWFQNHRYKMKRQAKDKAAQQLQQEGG
# NKX2-4 [11] = molecular target: T7, NKX2-4 (Homo sapiens, UniProt Q9H2Z4 175-261, T231S)
# T7 sequence: T6 sequence with L43P, T57S
# NKX2-4 [12] = molecular target: T8, NKX2-4 (Homo sapiens, UniProt Q9H2Z4 175-261)
# T8 sequence: T6 sequence with L43P
# NKX2-4 [13] = molecular target: T9, NKX2-4 (Homo sapiens, UniProt Q9H2Z4 175-261, R246Q)
# T9 sequence: T6 sequence with L43P, R72Q
# NKX2-6 [14] = molecular target: T10, NKX2-6 (Homo sapiens, UniProt A6NCS4 118-204, R150C)
# T10 sequence: T4 sequence with R33C
# Sequence of NKX2-5 (Homo sapiens, UniProt P52952 125-210, R139K) (P52952 125-210 R139K): as the sequence (P52952 125-210) above, with R15K counted along it
sequence,measurement,setting,value
CCGACGCC,binding signal,NKX2-5 [1],"8.82 upbm affinity estimate (log intensity, higher = more binding, comparable within an allelic series)"
same,binding signal,VENTX [2],"8.14 upbm affinity estimate (log intensity, higher = more binding, comparable within an allelic series)"
same,binding signal,VENTX [3],"8.37 upbm affinity estimate (log intensity, higher = more binding, comparable within an allelic series)"
same,binding signal,VENTX [4],"8.23 upbm affinity estimate (log intensity, higher = more binding, comparable within an allelic series)"
same,binding signal,NKX2-6 [5],"8.94 upbm affinity estimate (log intensity, higher = more binding, comparable within an allelic series)"
same,binding signal,NKX2-6 [6],"9.35 upbm affinity estimate (log intensity, higher = more binding, comparable within an allelic series)"
same,binding signal,NKX3-2 [7],"10.5 upbm affinity estimate (log intensity, higher = more binding, comparable within an allelic series)"
same,binding signal,NKX2-5 [8],"8.73 upbm affinity estimate (log intensity, higher = more binding, comparable within an allelic series)"
same,binding signal,NKX3-2 [9],"10.5 upbm affinity estimate (log intensity, higher = more binding, comparable within an allelic series)"
CGTGCACG,binding signal,NKX2-5 [1],"8.84 upbm affinity estimate (log intensity, higher = more binding, comparable within an allelic series)"
same,binding signal,NKX2-5 [8],"8.84 upbm affinity estimate (log intensity, higher = more binding, comparable within an allelic series)"
CTCTTAAG,binding signal,NKX2-5 [1],"12.3 upbm affinity estimate (log intensity, higher = more binding, comparable within an allelic series)"
same,binding signal,NKX2-4 [10],"12.5 upbm affinity estimate (log intensity, higher = more binding, comparable within an allelic series)"
same,binding signal,NKX2-4 [11],"12.7 upbm affinity estimate (log intensity, higher = more binding, comparable within an allelic series)"
same,binding signal,NKX2-4 [12],"12.3 upbm affinity estimate (log intensity, higher = more binding, comparable within an allelic series)"
same,binding signal,NKX2-6 [5],"13.5 upbm affinity estimate (log intensity, higher = more binding, comparable within an allelic series)"
same,binding signal,NKX2-4 [13],"12.9 upbm affinity estimate (log intensity, higher = more binding, comparable within an allelic series)"
same,binding signal,NKX2-6 [6],"10.6 upbm affinity estimate (log intensity, higher = more binding, comparable within an allelic series)"
same,binding signal,NKX2-5 [8],"12.3 upbm affinity estimate (log intensity, higher = more binding, comparable within an allelic series)"
CTGGCCAG,binding signal,NKX2-5 [1],"8.81 upbm affinity estimate (log intensity, higher = more binding, comparable within an allelic series)"
same,binding signal,VENTX [2],"8.26 upbm affinity estimate (log intensity, higher = more binding, comparable within an allelic series)"
same,binding signal,VENTX [3],"8.37 upbm affinity estimate (log intensity, higher = more binding, comparable within an allelic series)"
same,binding signal,VENTX [4],"8.37 upbm affinity estimate (log intensity, higher = more binding, comparable within an allelic series)"
same,binding signal,NKX2-5 [8],"8.9 upbm affinity estimate (log intensity, higher = more binding, comparable within an allelic series)"
GCGACGCC,binding signal,NKX2-5 [1],"8.87 upbm affinity estimate (log intensity, higher = more binding, comparable within an allelic series)"
same,binding signal,VENTX [2],"8.02 upbm affinity estimate (log intensity, higher = more binding, comparable within an allelic series)"
same,binding signal,VENTX [3],"8.21 upbm affinity estimate (log intensity, higher = more binding, comparable within an allelic series)"
same,binding signal,VENTX [4],"8.16 upbm affinity estimate (log intensity, higher = more binding, comparable within an allelic series)"
same,binding signal,NKX2-5 [8],"8.83 upbm affinity estimate (log intensity, higher = more binding, comparable within an allelic series)"
ACTTGAGA,binding signal,NKX2-5 [1],"12.3 upbm affinity estimate (log intensity, higher = more binding, comparable within an allelic series)"
same,binding signal,NKX2-4 [10],"12.6 upbm affinity estimate (log intensity, higher = more binding, comparable within an allelic series)"
same,binding signal,NKX2-4 [11],"12.9 upbm affinity estimate (log intensity, higher = more binding, comparable within an allelic series)"
same,binding signal,NKX2-4 [12],"12.4 upbm affinity estimate (log intensity, higher = more binding, comparable within an allelic series)"
same,binding signal,NKX2-4 [13],"13.1 upbm affinity estimate (log intensity, higher = more binding, comparable within an allelic series)"
same,binding signal,NKX2-6 [6],"10.7 upbm affinity estimate (log intensity, higher = more binding, comparable within an allelic series)"
same,binding signal,NKX2-5 [8],"12.2 upbm affinity estimate (log intensity, higher = more binding, comparable within an allelic series)"
CCACTCGA,binding signal,NKX2-5 [1],"12.5 upbm affinity estimate (log intensity, higher = more binding, comparable within an allelic series)"
same,binding signal,NKX2-4 [10],"12.6 upbm affinity estimate (log intensity, higher = more binding, comparable within an allelic series)"
same,binding signal,NKX2-4 [11],"13.1 upbm affinity estimate (log intensity, higher = more binding, comparable within an allelic series)"
same,binding signal,NKX2-4 [12],"12.4 upbm affinity estimate (log intensity, higher = more binding, comparable within an allelic series)"
same,binding signal,NKX2-6 [14],"11.6 upbm affinity estimate (log intensity, higher = more binding, comparable within an allelic series)"
same,binding signal,NKX2-4 [13],"13.1 upbm affinity estimate (log intensity, higher = more binding, comparable within an allelic series)"
same,binding signal,NKX2-5 [8],"12.2 upbm affinity estimate (log intensity, higher = more binding, comparable within an allelic series)"
CACTTCAG,binding signal,NKX2-5 [1],"12.4 upbm affinity estimate (log intensity, higher = more binding, comparable within an allelic series)"
same,binding signal,NKX2-4 [10],"12.6 upbm affinity estimate (log intensity, higher = more binding, comparable within an allelic series)"
same,binding signal,NKX2-4 [11],"12.9 upbm affinity estimate (log intensity, higher = more binding, comparable within an allelic series)"
same,binding signal,NKX2-4 [12],"12.4 upbm affinity estimate (log intensity, higher = more binding, comparable within an allelic series)"
same,binding signal,NKX2-6 [5],"13.4 upbm affinity estimate (log intensity, higher = more binding, comparable within an allelic series)"
same,binding signal,NKX2-4 [13],"13.1 upbm affinity estimate (log intensity, higher = more binding, comparable within an allelic series)"
same,binding signal,NKX2-6 [6],"10.8 upbm affinity estimate (log intensity, higher = more binding, comparable within an allelic series)"
same,binding signal,NKX2-5 [8],"12.3 upbm affinity estimate (log intensity, higher = more binding, comparable within an allelic series)"
AGTACTTG,binding signal,NKX2-5 [1],"12.5 upbm affinity estimate (log intensity, higher = more binding, comparable within an allelic series)"
same,binding signal,NKX2-4 [10],"12.5 upbm affinity estimate (log intensity, higher = more binding, comparable within an allelic series)"
same,binding signal,NKX2-4 [11],"12.9 upbm affinity estimate (log intensity, higher = more binding, comparable within an allelic series)"
same,binding signal,NKX2-4 [12],"12.4 upbm affinity estimate (log intensity, higher = more binding, comparable within an allelic series)"
same,binding signal,NKX2-6 [14],"11.6 upbm affinity estimate (log intensity, higher = more binding, comparable within an allelic series)"
same,binding signal,NKX2-6 [5],"13.5 upbm affinity estimate (log intensity, higher = more binding, comparable within an allelic series)"
same,binding signal,NKX2-4 [13],"13 upbm affinity estimate (log intensity, higher = more binding, comparable within an allelic series)"
same,binding signal,NKX2-6 [6],"10.8 upbm affinity estimate (log intensity, higher = more binding, comparable within an allelic series)"
same,binding signal,NKX2-5 [8],"12.3 upbm affinity estimate (log intensity, higher = more binding, comparable within an allelic series)"
